Bioassay records: PubChem, Broad Institute
Wnt bcat act: Wnt/beta-catenin pathway activation; Wnt/beta-catenin reporter cell assay, activator, plate reader; activation, % at 9.35 µM; 300,000 compounds, 1.2% hits; AID 743398; in the data active = activation above about 30%, passing the limit was not always enough
MITF act: increases MITF-driven TRPM1 promoter luciferase signal. SK-MEL-5 TRPM1-promoter luciferase, 24 h; % of positive control, neutral wells = 0. activation, % at 12.5 µM. 300,000 compounds, 0.75% hits. AID 588334;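 active = mean activation of at least 80% with every replicate also reaching 80%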
Env fusion inh: inhibitors of HIV Env-mediated cell fusion. HeLa-JRFL Env/CEM21 cell fusion, luciferase. inhibition, % at 12.3 µM. 360,000 compounds, 1.1% hits;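 active = mean replicate inhibition score of at least 50 and every replicate individually at or above 50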
F508del corr: correctors of CFTR F508del function in bronchial epithelial cells | CFBE cells, YFP halide quenching; stimulated with forskolin plus potentiator P3; % fluorescence drop versus neutral controls | activity (quench increase), % at 7.58 µM | 350,000 compounds, 0.36% hits;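 active = mean added fluorescence quench of at least 8% versus neutral control, with both replicates also reaching 8%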;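 note: cells transiently co-express mutant CFTR-F508del with the halide-sensitive YFP; corrector assay measuring rescue of mutant channel to the surface after 24 h compound exposure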
INS-1E GSIS act: GLuc luminescence reporter in INS-1E cells, primary screen for activators of glucose-dependent secretion of insulin | INS-1E GLuc reporter insulin secretion, 2-3 h | activation, % at 16.6 µM | 370,000 compounds, 0.61% hits;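 active = lowest replicate activation of at least 40%, so every replicate reaches that level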
Each line names hits and unclear results; the compound was inactive in the other large screens. Rows were chosen to be rich in hits. Some 2.7% of all compounds tested hit in one or more screens of this group.

Cc1[nH]c2ccccc2c1/C=N\NC(=O)c1ccccc1Cl	Env fusion inh 70 (no result: MITF act, INS-1E GSIS act)
c1ccc(CN2CCN(c3nc(-c4ccccn4)nc4ccccc34)CC2)cc1	none (no result: Wnt bcat act, Env fusion inh, F508del corr, INS-1E GSIS act)
COc1ccccc1CN1C[C@H](C)[C@H](OC)CN(C)C(=O)c2ccc(NC(C)=O)cc2OC[C@H]1C	none (no result: Wnt bcat act, MITF act)
C[C@@H]1CN([C@@H](C)CO)C(=O)Cc2cc(N(C)C)ccc2O[C@@H]1CN(C)Cc1ccc(Cl)c(Cl)c1	none (no result: Wnt bcat act, MITF act, INS-1E GSIS act)
O=C(Nc1ccc(F)cc1)N1CCCCN2[C@@H](CO)[C@@H](c3ccc(C#Cc4ccccc4)cc3)[C@@H]2C1	INS-1E GSIS act 44.2 (no result: Wnt bcat act, MITF act, Env fusion inh)
CN1C(=O)c2cc(NC(=O)c3ccccc3Cl)ccc2OC[C@H]2O[C@H](CC(=O)NCC(F)(F)F)CC[C@@H]21	none (no result: Wnt bcat act, MITF act, F508del corr)
CC(C)n1nc(C(=O)Nc2ccccc2N2CCOCC2)c2ccccc2c1=O	INS-1E GSIS act 119.6 (no result: F508del corr)
O=C(O)c1ccc(-n2ncc3c2/C(=C/c2cccc([N+](=O)[O-])c2)CC3)cc1	Wnt bcat act inconclusive, MITF act 138
COc1ccccc1-c1ccc2c(c1)C(C)(Cc1ccc(F)c(Cl)c1)C(=O)N2 (stereo not given)	Env fusion inh 95.9 (no result: MITF act)
O=C(Nc1nc2cc3c(cc2s1)OCO3)c1ccco1	none
COc1ccc(-c2noc(N3CCC(C(=O)N4CCN(c5ccccn5)CC4)CC3)n2)cc1	Env fusion inh 63 (no result: F508del corr)
Cc1cc(C(=O)COc2cccc([N+](=O)[O-])c2)c(C)n1C1CC1	MITF act 105 (no result: INS-1E GSIS act)
COc1cccc(C(=O)NC(=S)Nc2ccc3oc(=O)ccc3c2)c1	none (no result: F508del corr)
CC(NCC(O)COc1ccc2ccccc2c1)c1ccccc1 (stereo not given)	Env fusion inh 65
Cc1cc(-c2ccccc2)nc(N(C)NC(=O)C2CC2)c1S(C)(=O)=O	F508del corr 8.5
CC1(Cc2ccc(Cl)cc2)C(=O)Nc2ccc(S(=O)(=O)NC3CCCCC3)cc21 (stereo not given)	Env fusion inh 91.1 (no result: MITF act)
COc1ccc(C2=NOC(Cn3nc(C(=O)NCc4cccc(Br)c4)cc3-c3ccccc3)C2)cc1 (stereo not given)	Env fusion inh 85.0 (no result: INS-1E GSIS act)
COc1cc2sc3cc(NCc4ccc(C)o4)ccc3c(=O)c2cc1OC	Wnt bcat act inconclusive, MITF act 109
CN(Cc1ccccc1F)c1ncnc2sccc12	none
Cc1ccc(/C=C2/CCc3c([nH]c4ccccc34)C2=O)cc1	Wnt bcat act 54, MITF act 100 (no result: F508del corr, INS-1E GSIS act)
CCCCc1c(-c2ccccc2OC)ncn1Cc1ccc(OC)cc1	Env fusion inh 61 (no result: MITF act)
O=C(COc1ccccc1)NNC(=O)c1cc2ccccc2o1	none (no result: Wnt bcat act, Env fusion inh, F508del corr)
CCCCC(=O)NC(c1ccc(Cl)cc1)c1ccc2cccnc2c1O (stereo not given)	none (no result: MITF act)
CC(C)CC#Cc1cnc2c(c1)C(=O)N([C@@H](C)CO)C[C@@H](C)[C@@H](CN(C)C(=O)CCN1CCCCC1)O2	none (no result: Wnt bcat act, MITF act)
Cc1nc(SCC(=O)Nc2ccnc3ccccc23)n[nH]1	none (no result: Wnt bcat act, MITF act, F508del corr, INS-1E GSIS act)
COc1ccc(C(C(=O)NC2CCCC2)N(C(=O)c2ccoc2C)c2ccc(C)cc2)cc1 (stereo not given)	Env fusion inh 90 (no result: F508del corr)
O=C(COC(=O)c1ccco1)c1ccc(Cl)cc1	none
COCC(=O)Nc1ccc2c(c1)OC[C@@H](C)N(C(=O)c1ccncc1)C[C@@H](C)[C@H](OC)CN(C)C2=O	none (no result: Wnt bcat act, MITF act)
Cc1cccc(OCC(=O)NNC(=O)c2ccc3nc[nH]c3c2)c1	F508del corr 16.6 (no result: Env fusion inh)
CCN1CCN(C(=O)c2ccc(CN(c3ccccc3)S(=O)(=O)c3ccccc3)cc2)CC1	none (no result: F508del corr, INS-1E GSIS act)
COc1ccc(/C=C/C(=O)Nc2ccccc2)cc1OC	MITF act 90
Cc1noc(C)c1S(=O)(=O)Nc1ccc2c(c1)CC(=O)N([C@@H](C)CO)C[C@H](C)[C@@H](CN(C)Cc1ccc(Cl)c(Cl)c1)O2	none (no result: Wnt bcat act, MITF act)
C[C@H](CO)N1C[C@H](C)[C@@H](CN(C)S(=O)(=O)c2cn(C)cn2)Oc2c(NC(=O)Cc3ccccc3)cccc2C1=O	none (no result: Wnt bcat act, MITF act, Env fusion inh, F508del corr)
COc1ccc(C2CC(C)(c3ccc(OC)cc3)Nc3ccccc3N2)cc1 (stereo not given)	Wnt bcat act 49 (no result: MITF act, INS-1E GSIS act)
COc1nccnc1NS(=O)(=O)c1ccc(NC(=S)NC(=O)/C=C/c2ccc(F)cc2)cc1	none (no result: Env fusion inh, INS-1E GSIS act)
O=C(Cc1ccccn1)N[C@@H]1CC[C@@H](CCn2cc(-c3ccc(F)cc3)nn2)O[C@@H]1CO	none (no result: Wnt bcat act, MITF act, Env fusion inh)
COc1ccc(NC(=O)/C=C/c2ccc(F)cc2)cn1	none
